Screens from PubChem.
Most compounds without a hit are left out; they make up all but 2.3% or so of the library.
POLB inh: inhibitors of human DNA polymerase beta; P06746; Pol beta primer extension/strand displacement, fluorescence kinetic; hit rate 1.3% among 340,000; AID 485314; Potency, µM (highest dose often 114 µM), most hits filed as inhibitors
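Enzyme-only controls used 10 nM Pol beta; buffer lacking enzyme served as negative control. Compound preincubated 15 min, then 50 nM substrate added; 0 and 10 min reads at room temperature.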
WRN helicase inh: WRN helicase (human) inhibition. WRN helicase unwinding, fluorescent forked duplex, kinetic. Potency, µM (series often up to 114 µM), hits mostly inhibitors. hit rate 0.46% among 360,000. AID 651768; also: nearly all actives have a fitted effect of over 55% in size
Target sequence (Q14191 whole entry, looked up): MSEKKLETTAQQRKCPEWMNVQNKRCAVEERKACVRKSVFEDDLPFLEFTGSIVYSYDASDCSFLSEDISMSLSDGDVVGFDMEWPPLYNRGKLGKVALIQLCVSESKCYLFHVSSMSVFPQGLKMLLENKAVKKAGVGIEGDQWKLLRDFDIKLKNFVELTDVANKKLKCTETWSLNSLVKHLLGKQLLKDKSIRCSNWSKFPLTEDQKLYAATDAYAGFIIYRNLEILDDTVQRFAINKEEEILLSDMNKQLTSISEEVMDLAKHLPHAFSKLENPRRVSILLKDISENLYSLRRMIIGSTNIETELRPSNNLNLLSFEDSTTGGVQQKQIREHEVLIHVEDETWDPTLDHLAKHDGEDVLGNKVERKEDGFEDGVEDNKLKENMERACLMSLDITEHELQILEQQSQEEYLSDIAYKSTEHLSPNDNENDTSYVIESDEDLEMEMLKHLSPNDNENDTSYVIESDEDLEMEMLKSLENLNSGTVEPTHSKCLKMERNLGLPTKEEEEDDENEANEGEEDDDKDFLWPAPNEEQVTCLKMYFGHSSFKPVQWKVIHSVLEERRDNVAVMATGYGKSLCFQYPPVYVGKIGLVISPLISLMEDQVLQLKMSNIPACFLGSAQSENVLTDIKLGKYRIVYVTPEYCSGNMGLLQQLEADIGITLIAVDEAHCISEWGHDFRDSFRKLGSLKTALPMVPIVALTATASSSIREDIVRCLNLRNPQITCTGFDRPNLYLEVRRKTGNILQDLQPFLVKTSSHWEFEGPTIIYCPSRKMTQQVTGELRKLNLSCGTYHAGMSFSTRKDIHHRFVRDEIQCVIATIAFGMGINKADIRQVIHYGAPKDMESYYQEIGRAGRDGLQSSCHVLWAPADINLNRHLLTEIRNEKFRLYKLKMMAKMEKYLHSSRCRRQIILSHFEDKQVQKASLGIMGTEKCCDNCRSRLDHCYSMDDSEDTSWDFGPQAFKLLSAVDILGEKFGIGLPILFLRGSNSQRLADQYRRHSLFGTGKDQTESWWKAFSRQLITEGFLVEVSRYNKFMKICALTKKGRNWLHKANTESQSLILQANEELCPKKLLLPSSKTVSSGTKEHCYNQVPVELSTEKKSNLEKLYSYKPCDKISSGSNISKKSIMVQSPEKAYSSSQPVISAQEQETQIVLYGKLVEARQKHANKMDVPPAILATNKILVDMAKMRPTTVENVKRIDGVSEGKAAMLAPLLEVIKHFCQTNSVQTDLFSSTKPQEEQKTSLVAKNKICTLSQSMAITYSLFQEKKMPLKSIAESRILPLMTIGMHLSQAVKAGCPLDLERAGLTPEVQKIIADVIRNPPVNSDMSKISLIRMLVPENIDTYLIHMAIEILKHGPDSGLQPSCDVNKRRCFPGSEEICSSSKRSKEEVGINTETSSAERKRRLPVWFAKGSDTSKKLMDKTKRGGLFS
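Fluorescence dequenching readout, ex 525 nm/em 598 nm, kinetic mode: forked duplex DNA (100 nM final) with adjacent fluorophore and quencher unwound by WRN (20 nM final) with 2 mM ATP. Compound preincubation 15 min, room temperature.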
Pol kappa inh: inhibitors of human DNA polymerase kappa; hit rate 0.53% among 400,000; Potency, µM (titrated, usually from 107 µM), most hits filed as inhibitors; Q9UBT6; AID 588579; purified Pol kappa, fluorescent DNA synthesis assay, 10 min
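Enzyme at 10 nM met test compounds for 15 min at room temperature. Substrate addition (50 nM final) began the reaction, which was monitored by fluorescence at 0 and 10 min.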
Pol iota inh: DNA polymerase iota (human) inhibition | Q9UNA4 | Pol iota fluorescent replication assay, 10 min | Potency, µM (doses to about 115 µM), most hits filed as inhibitors | hit rate 1% among 390,000 | AID 588590
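Fluorescent replication assay read twice, at 0 min and 10 min after adding 50 nM (final) substrate. Enzyme (10 nM) and compounds were first incubated 15 min at room temperature; enzyme-free buffer wells were negative controls.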
Pol eta inh: DNA polymerase eta (human) inhibition; recombinant Pol eta, fluorescent DNA replication assay; hit rate 1.2% among 390,000; Potency, µM (top dose mostly 114 µM), actives largely listed as inhibitors
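Pol eta (10 nM) was preincubated with compounds for 15 min at room temperature, after which fluorescent replication substrate (50 nM final) was added to start the reaction. Fluorescence was read kinetically at 0 and 10 min.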
Numbers stand for hits; [ ] = dose if it differs, or a comment. Calls follow the shape of the dose curve; as a rule, active = well fitted curve in the direction sought with a large enough effect; inconclusive = small, poorly fitted or top-dose-only effect, or another doubt; inactive = no such curve, though single readings can be large; an effect the other way counts as inactive or inconclusive.

`Cc1nc(-c2ccc(C(=O)Nc3cccc(Br)c3)cc2)cs1` gave POLB inh 32µM, WRN helicase inh inactive, Pol kappa inh inactive, Pol iota inh inconclusive and Pol eta inh inactive.
`S=c1[nH]nc(-c2ccccn2)n1/N=C/c1ccc(-c2ccccc2Cl)o1` gave POLB inh 22µM, WRN helicase inh inactive, Pol kappa inh inactive, Pol iota inh inactive and Pol eta inh inactive.
`COc1cc(OC)c(NC(=O)Nc2sc3nc4n(c(=O)c3c2C)CCC(C)CC4)cc1Cl` (stereo unspecified) gave POLB inh inactive, Pol kappa inh inactive, Pol iota inh inactive and Pol eta inh inactive.
For CN(C)c1ccc(NC(=O)CSc2nnc(-c3ccco3)c(-c3ccco3)n2)cc1 the results were POLB inh inactive, WRN helicase inh inactive, Pol kappa inh inactive, Pol iota inh inactive and Pol eta inh inactive.
Screening COc1ccc(-c2nc3scc(CCNS(=O)(=O)c4ccc(Oc5ccccc5)cc4)n3n2)cc1OC returned POLB inh inactive, Pol kappa inh inactive, Pol iota inh inactive and Pol eta inh inactive.
For Cc1nc(NC(=O)COC(=O)[C@@H](NC(=O)c2ccco2)C(C)C)c(Cl)cc1Cl the results were WRN helicase inh inactive, Pol kappa inh inactive, Pol iota inh inactive and Pol eta inh inactive.
Cc1ccc(NC(=O)CCSc2nnc(-c3ccco3)o2)cc1 was read as POLB inh inactive, WRN helicase inh inactive, Pol kappa inh inactive, Pol iota inh inactive and Pol eta inh inactive.
For CCCC[C@@H]1CCCO[C@@](C(=O)NCc2ccc(S(C)(=O)=O)cc2)(C(F)(F)F)C1 the results were Pol kappa inh inactive and Pol iota inh inactive.
For Cc1ccc(CSc2nc(=O)c3c(C)cc(C)nc3n2C2CC2)cc1 the results were POLB inh inactive, Pol kappa inh inactive, Pol iota inh inactive and Pol eta inh inactive.
`CCOc1ccc(CCNC(=O)c2cn(CC)c3ccc(S(=O)(=O)N4CCc5ccccc5C4)cc3c2=O)cc1OCC` gave POLB inh inactive, Pol kappa inh inactive, Pol iota inh inactive and Pol eta inh inactive.
For Nc1ccc(N2CCOCC2)c2nonc12 the results were POLB inh inconclusive, WRN helicase inh inactive, Pol kappa inh inactive, Pol iota inh inconclusive and Pol eta inh 79µM.
Screening N#CN=c1snc(-c2ccccc2Cl)n1-c1ccc(F)cc1 returned Pol kappa inh inactive and Pol iota inh inactive.
For Oc1ccc(-c2csc(-c3ccccc3)n2)cc1O the results were POLB inh 7.9µM, WRN helicase inh inconclusive, Pol kappa inh inactive, Pol iota inh 71µM and Pol eta inh inactive.
O=C(O)c1c2c(nc3ccc(S(=O)(=O)N4CCC(C(=O)NCc5ccccc5)CC4)cc13)CCCC2 was read as WRN helicase inh inactive and Pol eta inh inactive.
Screening COc1ccc2c(c1)CCC2=O returned Pol kappa inh inactive and Pol iota inh inactive.
`O=C(c1cc(-c2ccccc2)on1)N1CCCc2ccccc21` gave POLB inh inactive, WRN helicase inh inactive, Pol kappa inh inactive, Pol iota inh inactive and Pol eta inh inactive.
Cc1cc(NS(=O)(=O)c2ccc(NC(=O)/C=C/c3ccccc3)cc2)nc(C)n1 was read as WRN helicase inh inactive, Pol kappa inh inactive, Pol iota inh inactive and Pol eta inh inactive.
For CC1CCC(NC(=O)CCc2cn(Cc3ccc(F)cc3)c3ccccc23)CC1 (stereo unspecified) the results were POLB inh inactive, Pol kappa inh inactive, Pol iota inh inactive and Pol eta inh inactive.
`Cc1nc(N2CCN(C)CC2)c2nnn(Cc3ccccc3)c2n1` gave Pol kappa inh inactive and Pol iota inh inactive.
For O=C(COc1ccc(Cl)cc1)OCC(=O)N1CCCCCC1 the results were POLB inh 35µM, WRN helicase inh inactive, Pol kappa inh inactive, Pol iota inh inactive and Pol eta inh inactive.
O=C1C=C(O)CC(c2cccs2)C1 (stereo unspecified) was read as POLB inh 28µM, WRN helicase inh inactive, Pol kappa inh inactive, Pol iota inh inconclusive and Pol eta inh inactive.
`COc1cccc(NS(=O)(=O)c2ccc3[nH]cc(C(=O)N(C)Cc4ccco4)c(=O)c3c2)c1` gave POLB inh inconclusive, WRN helicase inh inactive, Pol kappa inh inconclusive, Pol iota inh 79.4µM and Pol eta inh inconclusive.
For O=C(Oc1ccc([N+](=O)[O-])cc1)C1CC(=O)N(c2ccc3c(c2)OCCO3)C1 (stereo unspecified) the results were WRN helicase inh inactive[11.6 µM], Pol kappa inh inactive, Pol iota inh 79µM and Pol eta inh inconclusive.
Screening CN(C)c1ccc(C2CCc3ccccc3N2C(=O)c2ccccc2)cc1 (stereo unspecified) returned Pol kappa inh inactive and Pol iota inh inactive.
CCn1nc(C)c2c(-c3ccccc3)cc(=O)n(C(C)C(=O)NCc3ccc(C)cc3)c21 (stereo unspecified) was read as POLB inh inactive, Pol kappa inh inactive, Pol iota inh inactive and Pol eta inh inactive.
`COc1ccc2c(c1)Cc1sc(NC(=O)c3ccccc3)nc1-2` gave POLB inh inactive, WRN helicase inh inactive, Pol kappa inh inactive, Pol iota inh 16µM and Pol eta inh inactive.
For COc1ccc(Cn2ccc3nc(C)c(C(=O)NCc4ccc(OC)cc4OC)cc3c2=O)cc1 the results were POLB inh inactive, Pol kappa inh inactive, Pol iota inh inactive and Pol eta inh inactive.
`CNC(=S)N/N=C/c1c(Cl)cccc1Cl` gave POLB inh inactive, WRN helicase inh inactive, Pol kappa inh inactive, Pol iota inh inactive and Pol eta inh inactive.
For C=CCOc1ccc(/C=C2\C(=N)N3N=C(S(=O)(=O)CC)SC3=NC2=O)cc1OC the results were POLB inh inactive, WRN helicase inh inactive[11.6 µM], Pol kappa inh inactive, Pol iota inh inconclusive and Pol eta inh 39.8µM.
COCCn1c(N)c(C(=O)OCc2ccccc2)c2nc3ccccc3nc21 was read as POLB inh inactive, WRN helicase inh inactive, Pol kappa inh inactive, Pol iota inh 20µM and Pol eta inh inactive.
CC(=O)N(/N=C1\Sc2ccccc2C1=O)c1ccccc1C was read as POLB inh inactive, WRN helicase inh inactive, Pol kappa inh inactive, Pol iota inh inactive and Pol eta inh 20µM.
Screening CCOc1ccccc1CNC(=O)c1ccc2c(c1)nc1n2CCCCC1 returned POLB inh inactive, Pol kappa inh inactive, Pol iota inh inactive and Pol eta inh inactive.
`Cc1ccccc1OCC(=O)NNC(=O)c1ccc(-c2ccccc2)cc1` gave POLB inh inconclusive, WRN helicase inh inactive, Pol kappa inh inactive, Pol iota inh 79µM and Pol eta inh inactive.
`O=C(CSc1nnc(-c2ccncc2)n1Cc1ccccc1)NC1CCCCC1` gave POLB inh inactive, WRN helicase inh inactive, Pol kappa inh inactive, Pol iota inh inactive and Pol eta inh inactive.
`Cc1ccc(-n2ccc(=O)c(C(=O)Nc3ccc(S(=O)(=O)Nc4nccs4)cc3)n2)cc1` gave POLB inh inconclusive, WRN helicase inh inconclusive, Pol kappa inh inactive, Pol iota inh inactive and Pol eta inh 79µM.
COc1cc(/C=C2\SC(=S)N(CC(=O)O)C2=O)ccc1OS(=O)(=O)c1ccc(C)cc1 was read as WRN helicase inh inactive[11.6 µM], Pol kappa inh inactive, Pol iota inh 14µM and Pol eta inh inconclusive.
Screening CCCCCCC[n+]1ccc(/C=C/c2c(C)[nH]c3ccccc23)cc1 returned Pol kappa inh inactive and Pol iota inh inactive.
